Experimental findings from PubChem BioAssay AID488969 (Vanderbilt High Throughput Screening Facility, 2010) are described below.

Over roughly 110,000 compounds, “z-score” has its median near -0.1; the highest 2% begin near 2. For the sample, the highest values were picked, then their nearest neighbours and some compounds at random. Activity calls are given as the source filed them.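 Rule for the calls: active = z-score in the third read window above 3 or below -3; inactive = the rest.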

The target in this experiment is Metabotropic glutamate receptor 8 (Rattus norvegicus) (UniProt P70579). Briefly: rat mGluR8 modulators via GIRK flux, primary screen, cell-based, thallium flux, HTS (AID 488969). The note with it: HEK293 rat mGluR8, GIRK (G protein-gated inwardly rectifying potassium channel) thallium flux, FluoZin2; at 10 µM; stronger effect = higher value; submaximal glutamate (EC20) added with thallium.
Sequence of Metabotropic glutamate receptor 8 (Rattus norvegicus) (P70579 whole entry, looked up): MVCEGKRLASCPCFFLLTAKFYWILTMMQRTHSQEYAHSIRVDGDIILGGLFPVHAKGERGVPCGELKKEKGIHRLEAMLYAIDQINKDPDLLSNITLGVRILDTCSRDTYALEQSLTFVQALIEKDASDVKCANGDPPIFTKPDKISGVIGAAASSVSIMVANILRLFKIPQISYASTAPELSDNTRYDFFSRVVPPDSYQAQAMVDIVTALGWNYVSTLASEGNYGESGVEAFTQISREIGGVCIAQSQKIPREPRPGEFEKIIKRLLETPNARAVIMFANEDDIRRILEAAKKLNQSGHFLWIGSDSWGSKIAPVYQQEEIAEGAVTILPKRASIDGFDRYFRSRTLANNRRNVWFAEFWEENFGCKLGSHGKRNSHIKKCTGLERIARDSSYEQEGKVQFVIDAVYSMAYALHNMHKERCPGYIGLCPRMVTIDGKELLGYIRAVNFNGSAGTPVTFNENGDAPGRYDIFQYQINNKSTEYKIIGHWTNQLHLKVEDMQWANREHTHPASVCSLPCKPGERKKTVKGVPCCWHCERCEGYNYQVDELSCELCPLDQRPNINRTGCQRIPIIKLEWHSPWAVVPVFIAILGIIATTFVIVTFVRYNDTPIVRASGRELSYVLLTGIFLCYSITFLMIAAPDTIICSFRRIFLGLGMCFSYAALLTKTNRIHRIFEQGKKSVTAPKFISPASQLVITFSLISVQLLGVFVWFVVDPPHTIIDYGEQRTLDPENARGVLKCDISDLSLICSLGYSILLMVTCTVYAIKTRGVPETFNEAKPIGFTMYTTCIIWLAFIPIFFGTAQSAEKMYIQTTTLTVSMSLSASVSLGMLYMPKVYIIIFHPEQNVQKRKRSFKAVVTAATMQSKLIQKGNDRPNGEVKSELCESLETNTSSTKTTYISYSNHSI
`Cn1c(SCc2nnc(-c3ccc(F)cc3)o2)nnc1C1COc2ccccc2O1` (centres undefined) yielded a z-score of -0.382. With `Cc1ccc(C2CC(c3cccs3)n3nc(N)nc3N2)cc1` (centres undefined), the z-score was found to be 0.263. Then `Cc1nc(C)c(C(=O)N/N=C/c2cn(C)c3ccccc23)s1`, with 0.0943; and `CCCCCNc1nc(-c2ccccc2)cs1`, with 3.86 (active); and `COc1ccc(C(=O)NC(=S)Nc2ccccc2N2CCCCC2)cc1[N+](=O)[O-]`, with 0.366.

Consider `CN(Cc1nc(-c2ccncc2)no1)S(=O)(=O)c1ccccc1`, for which the z-score was determined as 0.00952. Then `CC1=C(C(=O)Nc2ccc(F)cc2)C(c2ccc(C)o2)C2=C(CC(C)(C)CC2=O)N1` (centres undefined), with 0.288.

Regarding `OC(CN1C2=NCCCN2c2ccccc21)c1ccc(Br)cc1` (centres undefined), the z-score is 3.3 (active). Then `Cc1sc2nc(CN3CCCCC3)nc(Cl)c2c1C`, with -0.502. The figure for `O=C(CSc1ncn[nH]1)Nc1ccc([N+](=O)[O-])cc1Br` is -0.12; for `Cc1ccc(-c2nc3ccccn3c2NC(=O)c2ccco2)cc1` it is 0.65. Then `CNc1cccc2c1C(=O)c1ccccc1C2=O`, with -0.102.

With `CC(C)OC(=O)c1cccnc1SCC(=O)N(C)c1ccccc1`, the z-score is -0.698. Then `CCOc1[nH]n(-c2ccccc2)c(=O)c1C=Nc1ccc(Cl)cc1`, with 0.655; and `CCCc1cc(=O)[nH]c(SCC(=O)N2N=C(c3ccc(Cl)cc3)CC2c2ccco2)n1` (centres undefined), with -0.126; and `Cc1cc(C)cc(NC(=S)N=Nc2c(O)n(C)c3ccc(S(=O)(=O)N4CCOCC4)cc23)c1`, with 0.616. Then `Cc1nc2sccn2c(=O)c1Cl`, with 0.324. The figure for `CN(C)c1cccc(C(=O)OCC(=O)NCC2CCCO2)c1` (centres undefined) is -0.266; for `COc1ccc(/C=C/C(=O)c2cc(Br)ccc(=O)c2O)cc1` it is 3.14 (active); for `CC(=O)N1CN(C2CC(C)(C)NC(C)(C)C2)Cc2c1sc1c2CCCC1` it is 0.426. Regarding `CC1CCCC(NC(=S)Nc2ccc(SC(F)F)cc2)C1C` (centres undefined), the z-score was 4.36 (active). Take `CC1CC(C)CN(Cc2nc(N)nc(Nc3ccccc3)n2)C1` (centres undefined): the z-score was found to be 0.639. The figure for `CCNC(=S)NNC(=O)c1csc2c1CCC(C)C2` (centres undefined) is 0.0328. The figure for `COc1ccc(Nc2nc(N)nc(CSc3nnc(C)s3)n2)cc1` is 2.42; for `O=C(CC1Oc2ccccc2NC1=O)NC1CCCC1` (centres undefined) it is -0.0976; for `CCc1cccc(CC)c1NC(=S)N1CCn2cccc2C1c1cccnc1` (centres undefined) it is 0.37. With `Cc1ccc(S(=O)(=O)NC(Cc2c[nH]c3ccccc23)C(=O)O)cc1` (centres undefined), the z-score is -0.0187. The figure for `CCC(=O)n1nc(-c2ccccc2)nc1N` is -0.874; for `CCCn1cc(SCC(=O)NCC2CCCO2)c2ccccc21` (centres undefined) it is 0.0527. The figure for `NC(N)=NS(=O)(=O)c1ccc(NC(=S)NC(=O)c2sc3ccccc3c2Cl)cc1` is 0.0467; for `COc1ccc(S(=O)(=O)N2CCN(C(=O)c3ccco3)CC2)cc1OC` it is -0.51; for `CC(=O)/C(=N\Nc1ccc(Cl)cc1Cl)Sc1cccc2cccnc12` it is 2.29. Then `CCn1c(=O)n(CC)c2cc([N+](=O)[O-])ccc21`, with -0.0668. The compound `COc1ccc(/C=C2\CCn3c2nc2cc(C(=O)O)ccc2c3=O)cc1O` came in with a z-score of -0.197. The figure for `CCOc1ccc2nc(NC(=S)N(C)C)sc2c1` is -0.436; for `N=c1c2c(-c3ccccc3)c(-c3ccccc3)n(Cc3ccccc3)c2ncn1CCCO` it is 4.35 (active).

The compound `Cn1c(=O)c(NCCO)c2c3c(cccc31)C(=O)c1ccccc1-2` returned a z-score of -2.23. Then `Cc1c(NC(=O)CSc2nccn2C)c(=O)n(-c2ccccc2)n1C`, with -0.0895. Turning to `CC(=N\Nc1ccc(Cl)cc1)/C(=N/O)C(=O)Nc1ccccc1`, the z-score is 0.0464. `COc1ccccc1C(=O)NCCn1cc(SCC(=O)Nc2cc(C)on2)c2ccccc21` came in with a z-score of -0.181. The figure for `CCOC(=O)CN1C(c2ccccc2O)Nc2ccc(Br)cc2C1c1ccccc1` (centres undefined) is -0.45. The figure for `CC(/C=N/n1c(-c2ccc(C)cc2)n[nH]c1=S)=C\c1ccco1` is 0.323; for `O=C1C(=O)N(CCO)C(c2ccccc2)/C1=C(\O)c1ccccc1` (centres undefined) it is -0.284; for `O=C(CNC(=O)c1cccc(F)c1)N/N=C/c1cccc([N+](=O)[O-])c1` it is -0.00152. The figure for `CCOC(=O)C1C(=O)NC(N2CCOCC2)=NC1c1ccco1` (centres undefined) is -0.222. Compound `CCc1ccc(OCCOCC(O)CNC(C)CC)cc1` (centres undefined) came in with a z-score of 0.0842. The figure for `CC1CN(C(=O)CSc2nc(-c3ccc(F)cc3)cs2)CC(C)O1` (centres undefined) is -0.898; for `COc1cc2[nH]c(=O)n(CCCCCC(=O)N3CCN(c4ccccc4)CC3)c(=O)c2cc1OC` it is -0.317; for `CCNC(=S)NNC(=O)c1csc(CC)c1` it is -0.163. Then `O=C(CC1Nc2ccccc2NC1=O)NCCc1ccccc1` (centres undefined), with -0.0324. `CCCOc1ccc(C2c3c(oc4ccccc4c3=O)C(=O)N2CCN(CC)CC)cc1OC` (centres undefined) yielded a z-score of 0.615. In turn, `Cc1cccc(C(=O)Oc2csc(=S)n2C(=O)c2cccc(C)c2)c1` showed a z-score of 0.282.

Regarding `CN(Cc1ccccc1)C(=S)NC(=O)C1CCCCC1`, the z-score came out at 1.47. For `O=C(O)CN=C(NS(=O)(=O)c1ccccc1)c1ccccc1`, the z-score is 4.61 (active).

With `O=C(COC(=O)c1ccc2c(=O)n3c(nc2c1)CCC3)Nc1ccccc1F`, the z-score is -0.441. The figure for `COc1cc(N)ccc1NC(=O)c1cccs1` is -0.15; for `NC(=O)CSc1nnc(-c2ccc(S(=O)(=O)N3CCCC3)cc2)o1` it is -0.271. Then `Cc1nn(-c2ccc(C(F)(F)F)cn2)c(C)c1Oc1ccccc1O`, with 2.25. The figure for `Cc1ccnc2nc(C(=O)Nc3nnc(CC(C)C)s3)nn12` is -0.0103; for `O=C(NCc1cccs1)c1nc2c(nnn2Cc2ccc(F)cc2)c(=O)[nH]1` it is -1.

In the case of `CN1/C(=C\C(=S)NC(=O)c2cccc(Br)c2)C(C)(C)c2ccccc21`, the z-score is -0.0589. Consider `CCC(=O)Nc1c(-c2ccc(OC)cc2)c(=O)c2ccccc2n1C`, for which the z-score worked out at 2.76. As for `COC(=O)c1ccccc1NC(=O)c1cccc(NC(=O)CSCc2ccccc2)c1C`, the z-score was -0.0727.

Turning to `S=C(N/N=C/c1ccc(Cl)cc1)N1CCOCC1`, the z-score is 11.9 (active). Then `Cc1sc2nc(C(C)C)nc(SCC(=O)N3c4ccccc4CC3C)c2c1C` (centres undefined), with 10.2 (active). The figure for `Fc1cccc(F)c1CSc1nc2ccccc2[nH]1` is -0.786; for `CCOC(=O)c1c(C)[nH]c(C(=O)COC(=O)CNC(=O)c2ccc(Cl)cc2)c1C` it is 5.97 (active); for `Cc1ccc(CNc2oc(-c3ccco3)nc2C#N)cc1` it is -0.32.

Compound `COc1ccc(/C=C/C(=O)NCc2c(C)nn(C)c2C)cc1COc1ccc(Br)cc1` yielded a z-score of -0.131. Turning to `COc1ccc(NC(=O)CN2C(=O)C(C)Oc3ccccc32)cc1` (centres undefined), the z-score was found to be -0.12. Then `CCOc1ccccc1Oc1c(C)oc2c(CN3CCN(CCO)CC3)c(O)ccc2c1=O`, with -0.395; and `COC(=O)c1cc(=O)n(CCc2ccccc2F)c(=Nc2ccc(F)c(Cl)c2)s1`, with -0.11. Then `CC(C)OC(=O)n1c(=S)oc2ccccc21`, with -0.00387. Then `O=C(NCc1ccccc1Cl)c1ccccc1Oc1ccccc1`, with -0.412. The compound `Cc1ccc(S(=O)(=O)n2cnc3cc([N+](=O)[O-])ccc32)c(C)c1C` had a z-score of -0.143.

`Cc1ccc(C2NC(=O)NC(O)(C(F)(F)F)C2C(=O)c2cccs2)o1` (centres undefined) registered a z-score of -0.404.

The compound `O=C(c1cccn(Cc2cccc(Cl)c2)c1=O)N1CCOCC1` displayed a z-score of 0.0735. In turn, `CCCCn1c(O)c(N=Nc2ccccn2)c2ccccc21` yielded a z-score of 2.97. The figure for `Cc1ccc(NC(=O)COC(=O)C2CCC(=O)N2)c(S(=O)(=O)N2CCOCC2)c1` (centres undefined) is -0.196.

The compound `COc1ccccc1NC(=O)CSc1nc(O)c(Cc2ccccc2)c(=O)[nH]1` registered a z-score of 0.381. `CCOC(=O)c1sc(NC(=O)COC(=O)c2ccco2)nc1C` returned a z-score of 0.0458.

Take `CCOc1cccc(-c2cc(-c3n[nH]c(=S)n3CC)c3ccccc3n2)c1`: the z-score is 2.09. For the compound `CC(/C=N/NC(=O)c1ccncc1)=C\c1ccccc1`, the z-score was 0.474. The figure for `COc1ccc(C2c3c(ncn(Cc4ccco4)c3=N)Oc3ccc4ccccc4c32)cc1` (centres undefined) is -0.169. With `CCc1ccc(-c2ccc(C(=O)C(F)(F)F)[nH]2)cc1`, the z-score is -0.0177. Turning to `Cc1nn2c(NCCCN(C)C)c3c(nc2c1-c1ccccc1)CCC3`, the z-score is 3.36 (active). The figure for `Cc1ccc(Cn2nnc3c(=O)[nH]c(C4CCN(S(=O)(=O)c5cc(C)ccc5C)CC4)nc32)cc1` is 0.616; for `CC(=O)N(Cc1ccc(F)cc1)C1=C(NCCc2ccccc2)C(=O)c2ccccc2C1=O` it is 1.71e-05. Then `O=C(O)CCN1C(=O)/C(=C/c2ccc(-c3nc4ccccc4s3)o2)SC1=S`, with 1.83.

`Cc1csc(N(C(=O)c2cccc(S(=O)(=O)N3CCCC3)c2)c2ccccc2)n1` came in with a z-score of -0.475. Then `CCCC(=O)Nc1cc(-c2nnc(OC)c3ccccc23)ccc1N1CCCCC1`, with -0.148; and `COC(=O)c1ccccc1NC(=S)N(Cc1ccc2c(c1)OCO2)Cc1cc2cc(C)ccc2[nH]c1=O`, with 2.03. In the case of `Cc1cccc(C(=O)N2CCC(Cc3ccccc3)CC2)c1[N+](=O)[O-]`, the z-score is 8.23 (active). The figure for `CCN(c1c(C)n(C)n(-c2ccccc2)c1=O)S(C)(=O)=O` is 0.17. On to `COc1ccc(NC2=NC(=S)N(c3ccc(C)cc3)C23CCCCC3)cc1`, for which the z-score was 0.796. The figure for `Cc1ccc(OCC(=O)NNC(=O)C(=O)NC(C)(C)C)cc1` is 2.61; for `OC(COc1ccc(OCc2ccccc2)cc1)CN1CCOCC1` (centres undefined) it is -0.0779; for `Cc1ccc(S(=O)(=O)NCCCCCC(N)=O)cc1` it is 0.00872. `Cc1ccc(Nc2c(-c3ccc(C)o3)nc3cnccn23)cc1`: the z-score was 2.11. The figure for `COc1cc(OC)cc(C(=O)N[C@H](C(=O)N2CCc3ccccc32)C(C)C)c1` is -0.177. For the compound `CCc1cc(C(=O)NNC(=S)Nc2ccccc2C)cs1`, the z-score is 1.47. The figure for `O=C(N/N=C\c1ccc([N+](=O)[O-])s1)c1cncc(Br)c1` is -0.156; for `COc1ccc(C2C(C(N)=O)=C(C)Nc3nc(-c4cccc(Cl)c4)nn32)cc1OC` (centres undefined) it is 4.01 (active); for `COc1ccc(CCNC(=O)COC(=O)c2ccc(Br)o2)cc1OC` it is 0.125.

As to `O=C(NC(=S)Nc1ccc(Oc2ccccc2)cc1)c1ccc(Cl)cc1`, the z-score is 1.23. Then `Cc1ccccc1OCC(=O)O/N=C(\N)Cc1cccs1`, with 3.93 (active); and `O=C1CSC(=Nc2ccccc2)N1`, with -0.108. The figure for `CCCn1nnnc1NC(=O)c1cccs1` is 0.876; for `CC1CCC(=C(C#N)C(=O)Nc2cccc(Cl)c2)CC1` (centres undefined) it is -0.314.
